Consider eleven compounds from PubChem BioAssay (NCATS).

In one assay the test system is HACAT. As to the kind of experiment: qHTS assay to identify novel small-molecules to repurpose for Merkel cell carcinoma treatment (AID 1296009). Note: nearly all actives have a fitted effect of over 60% in size. The following applies: MCC and control cell lines, CellTiter-Glo viability, 72 h; at 44.8 µM (top of the series) unless noted. A digest of the protocol: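 Luminescence from CellTiter-Glo, read 10 min after addition at room temperature, reported viability following a 72 hr, 37 degree celsius treatment with NPC or MIPE compounds in titration; values normalized to plate controls.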

A further assay concerns HeLa. As to the kind of experiment: Primary qHTS to identify gynecologic anti-cancer compounds using libraries of approved drugs and bioactive compounds (AID 1345084). For activity change, negative = cytotoxicity: % is set by controls: 0 for no effect and ±100 for the full control effect. Note: nearly all actives have a fitted effect of over 55% in size. Note: potency is the fitted concentration of half-maximal effect. The following applies: Gynecologic cancer cell panel viability, ATPlite luminescence, 48 h; series mostly up to 57.5 µM. A digest of the protocol: (§1)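 ATP-based viability (ATPlite), 1,000 cells/well, 16 h pre-incubation, 48 h compound at 37 C, 5% CO2, 15 min RT before read.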

The subject of another assay is PA-1. Described as above. The following applies: Gynecologic cancer cell panel viability, ATPlite luminescence, 48 h; series mostly up to 57.5 µM. A digest of the protocol: as §1
On the technique in general: ATP-based viability assays read luminescence as a measure of living cells.

The nature of assay [1]: Primary redox qHTS assay for identification of artifact compounds. (AID 1845223).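 Note: 0% = DMSO and 100% = reference compound.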 The essentials: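 Redox-cycling detection via DTT (250 uM final) oxidation coupled to Amplex Red (25 uM)/HRP (250 mU/mL) in HBSS. 15 min preincubation plus 30 min after DTT, room temperature. Ex/Em 525/598 nm; 4-parameter Hill fit against DMSO and 10 uM DA3003.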
For another assay, the system named is NIH3T3. As to the kind of experiment: Cytotoxic Profiling of Annotated Libraries Using Quantitative High-Throughput Screening (AID 1296008). Note: nearly all actives have a fitted effect of over 60% in size. Note: potency is the fitted concentration of half-maximal effect. To be noted: Five cell lines viability, CellTiter-Glo ATP luminescence, 48-72 h; max response: hits give low values. The essentials:
(§2)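 Compounds were pin-transferred onto cells and incubated 48 or 72 hr at 37 degree Celsius, 95% humidity. CellTiter-Glo was added, plates sat 10 min at room temperature, then ATP-coupled luminescence was imaged as the viability read-out.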

A further assay relates to Es-2. The assay can be described thus: Primary qHTS to identify gynecologic anti-cancer compounds using libraries of approved drugs and bioactive compounds (AID 1345084). For activity change, negative = cytotoxicity: % is set by controls: 0 for no effect and ±100 for the full control effect. Note: nearly all actives have a fitted effect of over 55% in size. Note: potency is the fitted concentration of half-maximal effect. To be noted: Gynecologic cancer cell panel viability, ATPlite luminescence, 48 h; series mostly up to 57.5 µM. A digest of the protocol:
as §1
(qHTS replaces the single test concentration by a dilution series.)

The test system of another assay is SKOV3. Described as above. The following applies: Gynecologic cancer cell panel viability, ATPlite luminescence, 48 h; series mostly up to 57.5 µM. The essentials:
as §1

The nature of assay [2]: Primary qHTS for Huh7 cytotoxicity: counterscreen for inhibitors of MERS-S pseudotyped particle cell entry (AID 1479147; calls by dose curve). The following applies: outcome: dose series up to 57.1 µM unless noted.
The nature of assay [3]: Primary qHTS for Vero E6 cytotoxicity: counterscreen for inhibitors of SARS-S pseudo-typed particle cell entry (AID 1479150; calls by dose curve; note: % is set by controls: 0 for no effect and ±100 for the full control effect). The following applies: outcome: dose series up to 57.1 µM unless noted.
Assay [4] has as its target Cytochrome P450 2D6 (Homo sapiens) (UniProt P10635). As to the kind of experiment: Cytochrome P450 family 2 subfamily D member 6 (CYP2D6) small molecule antagonists: luciferase biochemical (cell-free) qHTS assay (AID 1645840; active = well fitted curve in the direction sought with a large enough effect in the repeat runs; an effect the other way counts as inactive or inconclusive; note: nearly all actives have a fitted effect of over 55% in size; note: potency is the fitted concentration of half-maximal effect). A digest of the protocol:
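P450-Glo CYP2D6 system: proluciferin substrate converted by enzyme to luciferin, read by luminescence proportional to activity. Enzyme-substrate mix with compound 10 min at room temperature, then NADPH regeneration 1 h before detection reagent.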

Assay [5] has as its target Cytochrome P450 2C9 (Homo sapiens) (UniProt P11712). The assay can be described thus: Cytochrome P450 family 2 subfamily C member 9 (CYP2C9) small molecule antagonists: luciferase biochemical (cell-free) qHTS assay (AID 1645842; active = well fitted curve in the direction sought with a large enough effect in the repeat runs; an effect the other way counts as inactive or inconclusive). The essentials: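 P450-Glo CYP2C9 system: proluciferin substrate with enzyme in mix containing 0.4% BSA, 10 min at room temperature, then NADPH regeneration solution added and incubated 1 h at 37C. Detection reagent stopped reaction; luminescence read after 20 min as RLU.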

Assay [6] in a line: Cytotoxicity counterscreen for inhibitors of SARS-CoV-2 cell entry (AID 1645845; calls by dose curve; note: nearly all actives have a fitted effect of over 50% in size). A digest of the protocol:
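After a 15 min room-temperature ATPLite 1step step, luminescence reflected ATP remaining in HEK293-ACE2 cells exposed to compound for 1 h plus 48 h at 37 C, with percent activity set by cell and no-cell controls.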
Background: Counterscreens check selectivity or assay interference.

The next assay deals with HEK293. As to the kind of experiment: Cytotoxic Profiling of Annotated Libraries Using Quantitative High-Throughput Screening (AID 1296008). Note: nearly all actives have a fitted effect of over 60% in size. Note: potency is the fitted concentration of half-maximal effect. The following applies: Five cell lines viability, CellTiter-Glo ATP luminescence, 48-72 h; max response: hits give low values. A digest of the protocol:
as §2

The next assay has as its system CAOV3. The assay can be described thus: Primary qHTS to identify gynecologic anti-cancer compounds using libraries of approved drugs and bioactive compounds (AID 1345084). For activity change, negative = cytotoxicity: % is set by controls: 0 for no effect and ±100 for the full control effect. Note: nearly all actives have a fitted effect of over 55% in size. Note: potency is the fitted concentration of half-maximal effect. The following applies: Gynecologic cancer cell panel viability, ATPlite luminescence, 48 h; series mostly up to 57.5 µM. A digest of the protocol:
as §1

A further assay has as its system Hek293T. The description is as above. The following applies: Gynecologic cancer cell panel viability, ATPlite luminescence, 48 h, control line for the selectivity index; series mostly up to 57.5 µM. The essentials: as §1
The test system of a further assay is Tov112D. The description is as above. To be noted: Gynecologic cancer cell panel viability, ATPlite luminescence, 48 h; series mostly up to 57.5 µM. A digest of the protocol: as §1
In the next assay the test system is C33A. The description is as above. To be noted: Gynecologic cancer cell panel viability, ATPlite luminescence, 48 h; series mostly up to 57.5 µM. The essentials: as §1

Inconclusive results are not listed. Unmarked numbers belong to inactive results. Calls of active or inactive are those of the source. Unless noted, calls come from the whole dose curve; as a rule, active = well fitted curve in the direction sought with a large enough effect; inconclusive = small, poorly fitted or top-dose-only effect, or another doubt; inactive = no such curve, though single readings can be large; an effect the other way counts as inactive or inconclusive.

Chain of Cytochrome P450 2D6 (Homo sapiens) (P10635 whole entry, looked up): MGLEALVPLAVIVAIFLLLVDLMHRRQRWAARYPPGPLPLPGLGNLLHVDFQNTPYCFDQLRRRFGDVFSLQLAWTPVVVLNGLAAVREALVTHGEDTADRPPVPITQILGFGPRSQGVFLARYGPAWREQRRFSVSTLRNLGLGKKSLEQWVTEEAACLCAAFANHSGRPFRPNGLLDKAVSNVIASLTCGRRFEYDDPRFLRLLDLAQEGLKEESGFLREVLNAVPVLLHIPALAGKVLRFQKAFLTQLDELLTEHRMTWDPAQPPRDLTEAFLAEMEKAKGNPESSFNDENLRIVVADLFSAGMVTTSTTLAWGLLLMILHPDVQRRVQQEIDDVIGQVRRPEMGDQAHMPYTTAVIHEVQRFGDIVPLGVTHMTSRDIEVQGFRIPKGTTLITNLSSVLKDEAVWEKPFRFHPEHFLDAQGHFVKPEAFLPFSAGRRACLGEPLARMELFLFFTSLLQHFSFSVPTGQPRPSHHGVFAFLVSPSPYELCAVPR
Chain of Cytochrome P450 2C9 (Homo sapiens) (P11712 whole entry, looked up): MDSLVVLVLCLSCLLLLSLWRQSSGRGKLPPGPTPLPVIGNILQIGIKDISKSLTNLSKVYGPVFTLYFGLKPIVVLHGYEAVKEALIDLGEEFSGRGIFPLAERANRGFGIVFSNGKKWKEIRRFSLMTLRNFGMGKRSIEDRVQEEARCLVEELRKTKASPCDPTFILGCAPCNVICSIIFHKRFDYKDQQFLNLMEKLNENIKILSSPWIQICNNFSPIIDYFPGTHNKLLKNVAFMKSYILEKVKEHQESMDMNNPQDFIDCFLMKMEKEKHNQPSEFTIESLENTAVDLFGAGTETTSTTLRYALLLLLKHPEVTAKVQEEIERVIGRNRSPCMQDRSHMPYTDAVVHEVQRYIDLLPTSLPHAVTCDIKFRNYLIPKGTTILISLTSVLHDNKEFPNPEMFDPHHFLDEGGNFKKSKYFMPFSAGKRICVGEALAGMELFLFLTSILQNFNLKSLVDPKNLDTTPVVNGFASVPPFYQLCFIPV

Take `COc1ccc(CC2C(=O)NC(C)C(=O)N(C)C3Cc4ccc(cc4)Oc4cc(ccc4OC4OC(CO)C(O)C(O)C4O)CC(C(=O)NC(C)C(=O)NC(CCC(=O)O)C(=O)N2C)N(C)C3=O)cc1` (stereo not drawn): the outcome in the assay on HACAT was “inactive [at 9.27 µM]”. Further, the activity change, negative = cytotoxicity with HeLa was -13.7% [at 11.6 µM]. For the same compound, the Potency with PA-1 is 7080 nM (active).
Turning to `Fc1cc(F)c2c(c1)[C@H]1C=CC[C@H]1C(c1cccnc1)N2` (stereo partly drawn), the Potency entry in assay [1] was “inactive”. For the same compound, in the assay on HeLa, the Potency is 14100 nM (active).
With `C=C1[C@@H](O)[C@]2(O)OC[C@]34C2[C@]2(C)C(C[C@H]3OC(=O)[C@H](O)[C@@]14O)C(C)=CC(=O)[C@H]2O` (stereo partly drawn), the Potency result (in assay [1]; with Es-2; with HeLa; with SKOV3) was “inactive” throughout. In the assay with NIH3T3, the max response was -5.4%.
For the compound `COc1ccc(C(C)(C)C)cc1CN[C@H]1C2CCN(CC2)[C@H]1C(c1ccccc1)c1ccccc1`, the compound was called inactive in assay [2] and in assay [3]. The values for the Potency (in [4]; in [5]; with HEK293) were 2680 nM (active), 26800 nM (active) and 10300 nM (active), respectively. Moreover, the Potency entry (in [6]; in assay [1]; in the assay with CAOV3; in the assay with HeLa; with Hek293T; in the assay with PA-1) was “inactive” in each case. The Potency result in the assay on SKOV3 and in the assay on Tov112D was “inactive” throughout. Besides, the max response in the assay on NIH3T3 is -16.4%.
As to `CCOC(=O)C1(CCc2ccccc2)CCN(Cc2ccc(NC(C)=O)cc2)CC1`, the Potency in [4] is 2130 nM (active). The max response with NIH3T3 is -0.351%. For the same compound, the Potency entry in the assay with C33A, in the assay on CAOV3, with Es-2, in the assay with Hek293T, in the assay with PA-1 and in the assay on SKOV3 was “inactive” throughout. Moreover, the Potency entry in the assay on Tov112D was “inactive”.
`CC1CCCCCC(=O)c2c(O)cc(O)cc2CC(=O)O1` (stereo not drawn): in the assay with NIH3T3, the max response is 2.84%. Besides, the compound was called inactive in the assay on HACAT. Also, the Potency entry in the assay with C33A, in the assay on CAOV3, with Es-2, in the assay on HeLa, with Hek293T and with PA-1 was “inactive” throughout. Moreover, the Potency entry in the assay with SKOV3 and with Tov112D was “inactive” each time.
Turning to `C/C=C(\C)C(=O)O[C@@H]1[C@@H](C)[C@]2(O)C3C=C(C)C(=O)[C@@]3(O)CC(CO)=C[C@H]2C2C(C)(C)[C@@]21OC(=O)C(C)CC` (stereo partly drawn), the Potency entry (in assay [1]; in the assay with C33A; in the assay on CAOV3; in the assay with HeLa; in the assay on Hek293T; in the assay on SKOV3) was “inactive” in each case. Besides, in the assay on Tov112D, the Potency result is “inactive”. Besides, the compound was classed as inactive with NIH3T3. Further, the outcome with HACAT is “inactive [at 17.4 µM]”.
On to `C[C@@H]1Cc2c(Cl)cc(C(=O)N[C@@H](Cc3ccccc3)C(=O)O)c(O)c2C(=O)O1`, for which the Potency entry (in [1]; in the assay on C33A; in the assay on CAOV3; in the assay with HeLa; with SKOV3) was “inactive” each time. Also, the max response in the assay with NIH3T3 was -8.41%. The outcome with HACAT was inactive.
With `N#Cc1ccccc1-c1cc(-c2ccccn2)cn(-c2ccccc2)c1=O`, the Potency entry (in [4]; in [1]; with C33A; in the assay on CAOV3; in the assay on Es-2; in the assay with HeLa) was “inactive” throughout. The Potency result with Hek293T, with PA-1, in the assay with SKOV3 and in the assay with Tov112D was “inactive” throughout. For the same compound, the Potency in assay [5] was 13500 nM (active). The max response with NIH3T3 was -0.815%.
On to `COC1CC(OC2CCC3(C=O)C(CCC4C3CCC3(C)C(C5=CC(=O)OC5)CCC43O)C2)OC(C)C1O` (stereo not drawn), for which the Potency was 112 nM (active) with HEK293; 141 nM (active) with C33A; 316 nM (active) with CAOV3; 251 nM (active) in the assay with Es-2; 224 nM (active) with HeLa; 251 nM (active) with Hek293T. Besides, the Potency in the assay on PA-1 is 199 nM (active); in the assay on SKOV3 it was 199 nM (active); in the assay with Tov112D, 100 nM (active). Moreover, the max response in the assay on NIH3T3 was 0.727%.
Consider `C[C@]12CC[C@H](OC3OC(CO)C(O)C(O)C3OC3OC(CO)C(O)C(O)C3O)C[C@@H]1CC[C@@H]1C2CC[C@]2(C)[C@@H](C3=CC(=O)OC3)CC[C@]12O` (stereo partly drawn), for which the Potency result (in assay [1]; in the assay on CAOV3; with HeLa; with PA-1; in the assay on SKOV3) was “inactive” each time. In the assay with NIH3T3, the compound was classed as inactive. In addition, the Potency in the assay with Tov112D is 7080 nM (active).
